Laboratory results from PubChem BioAssay (Tox21).
Values joined by “and” are separate entries in the source; they are usually repeats but may differ in a detail not shown here. Identical values can stand only once. Results filed as inconclusive are left out. Entries that show only a call come without a potency. Some compounds were tested as several samples or in several runs, with calls that do not always agree. Active and inactive are the calls of the source. Unless noted, calls come from the whole dose curve.

Columns and labels:
[1] = Nuclear factor erythroid 2-related factor 2/antioxidant responsive element (Nrf2/ARE) small molecule agonists: luciferase reporter gene qHTS assay in human keratinocytes (AID 1919969); note: nearly all actives have a fitted effect of over 35% in size; note: potency is the fitted concentration of half-maximal effect
[2] = molecular target: Gonadotropin-releasing hormone receptor (Homo sapiens) (UniProt P30968); assay: Human gonadotropin-releasing hormone receptor (GnRHR) small molecule agonists, calcium flux assay in GnRHR-HEK293 cells (AID 1920063); note: nearly all actives have a fitted effect of over 35% in size; note: potency is the fitted concentration of half-maximal effect
In short: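 Stable human GnRHR HEK293 line. 18 h plating, then calcium dye for 1 h at 37 C. Agonist-mode compound addition from DMSO stocks; fluorescence monitored 3 min.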

[3] = molecular target: KiSS-1 receptor (Homo sapiens) (UniProt Q969F8); assay: Human kisspeptin (KISS1R) small molecule agonists, calcium flux assay in KISS1R-HEK293 cells (AID 1920064; active = well fitted activation curve with a large enough effect in the repeat runs)
In short: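 After overnight (18 h) culture at 37 C/5% CO2, human KISS1R-HEK293 cells received calcium dye for 1 h, then test compound; emission at 540 nm (excitation 480 nm) was tracked for 3 min.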

[4] = G protein-coupled receptor (GPCR) small molecule agonists, calcium flux assay: HEK293 wild type cell line counter screen (AID 1920065)
In short: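 Following 18 h incubation at 37 C/5% CO2, plates got calcium dye for 1 h; compounds, ATP or DMSO were then pinned in and fluorescence followed kinetically (480/540 nm).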

[5] = p53 small molecule agonists, cell-based qHTS assay with human liver microsomes (AID 1963577)
In short: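 Cells carrying a p53-responsive bla reporter were rested 5 h (37 C, 5% CO2) before compound transfer. Human liver microsomes plus NADPH, 0.5 mg/mL final apiece, supplied metabolism during the 16 h 37 C exposure.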

[6] = p53 small molecule agonists, cell-based qHTS assay with rat liver microsomes (AID 1963578)
In short: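 Fluorescence from a beta-lactamase reporter under a p53 response element was measured after cells had been incubated 16 h at 37 C with test compound and rat liver microsomes plus NADPH (0.5 mg/mL final each).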

[7] = p53 small molecule agonists, cell-based qHTS assay with human liver microsomes: qHTS cell viability counter screen (AID 1963579); note: nearly all actives have a fitted effect of over 45% in size; note: potency is the fitted concentration of half-maximal effect
In short: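 Seed p53RE-bla cells at 4,000 per well; incubate 5 h at 37 C; add compound, human liver microsomes and NADPH; incubate 16 h at 37 C; add CellTiter-Glo; after 30 min at room temperature, read luminescence.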

[8] = p53 small molecule agonists, cell-based qHTS assay with rat liver microsomes: qHTS cell viability counter screen (AID 1963580); note: nearly all actives have a fitted effect of over 45% in size; note: potency is the fitted concentration of half-maximal effect
In short: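 Cytotoxicity counter screen: intracellular ATP read by CellTiter-Glo luminescence in the p53 reporter wells. HCT-116 p53RE-bla cells were treated for 16 h at 37 C alongside rat liver microsomes and NADPH, each 0.5 mg/mL final.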

[9] = molecular target: 5-hydroxytryptamine receptor 2A (Homo sapiens) (UniProt P28223); assay: 5-hydroxytryptamine receptor 2A (HTR2A) small molecule agonists, cell-based qHTS assay (AID 1963587); note: nearly all actives have a fitted effect of over 30% in size
In short: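 Kinetic calcium-flux fluorescence (2 min, 1 sec intervals) after compound addition in agonist mode. HTR2A-CHO cells were cultured 18 h, then dye-loaded 1 h at 37 C.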

[10] = molecular target: Muscarinic acetylcholine receptor M1 (Homo sapiens) (UniProt P11229); assay: Cholinergic receptor muscarinic 1 (CHRM1) small molecule antagonists, cell-based qHTS assay (AID 1963588); note: nearly all actives have a fitted effect of over 40% in size
In short: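 Compounds were tested at 15 concentrations in three independent runs. Dye-loaded CHRM1-CHO cells were exposed 5 min at room temperature before stimulation by acetylcholine added at 50nM. Intracellular calcium was read kinetically on FDSS for 3 min.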

[11] = molecular target: Muscarinic acetylcholine receptor M1 (Homo sapiens) (UniProt P11229); assay: Cholinergic receptor muscarinic 1 (CHRM1) small molecule agonists, cell-based qHTS assay (AID 1963589); note: nearly all actives have a fitted effect of over 35% in size
In short: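 Kinetic fluorescence (1 s intervals) of calcium-sensitive dye in human M1 CHO cells after compound addition; cells pre-incubated 18 h at 37 C/5% CO2 and dye-loaded 1 h.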

[12] = cAMP Responsive Elements (CRE) small molecule agonists, cell-based qHTS assay (AID 1963590)
In short: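 Test agents in DMSO were incubated 3 h at 37 C/5% CO2 with CRE-bla HEK 293T cells seeded 18 h earlier; LiveBLAzer B/G FRET substrate was added and read after 2 h at room temperature.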

[13] = p53 small molecule agonists, cell-based qHTS assay (AID 1963582; active = well fitted activation curve with a large enough effect in the signal ratio in the repeat runs, not every such curve was filed as active; the % refers to the signal ratio; note: potency is the fitted concentration of half-maximal effect)
In short: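 Measured: fluorescence from cleaved LiveBLAzer substrate. System: p53RE-bla cells, 16 h compound treatment at 37 C, 2 h substrate step at room temperature.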

[14] = molecular target: 5-hydroxytryptamine receptor 2A (Homo sapiens) (UniProt P28223); assay: 5-hydroxytryptamine receptor 2A (HTR2A) small molecule antagonists, cell-based qHTS assay (AID 1963586); note: nearly all actives have a fitted effect of over 45% in size
In short: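 CHO cells stably expressing human HTR2A were plated for 18 h at 37 C, then loaded with calcium dye for 1 h. Compounds were preincubated 5 min at room temperature before DOI (4 nM solution) was added. Kinetic fluorescence was read for 3 min.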

[15] = molecular target: Beta-2 adrenergic receptor (Homo sapiens) (UniProt P07550); assay: Adrenergic beta2 receptor (ADRB2) small molecule antagonists, cell-based qHTS assay (AID 1963592); note: series mostly up to about 92 µM; nearly all actives have a fitted effect of over 50% in size
In short: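 Assay format: CHO-ADRB2 cells, 18-20hr seeding at 37C/5% CO2, then compound plus 1nM isoproterenol agonist mix for 0.5hr RT. Homogeneous time-resolved fluorescence cAMP detection after 1hr, expressed as 665/615 nm ratio.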

[16] = molecular target: Beta-2 adrenergic receptor (Homo sapiens) (UniProt P07550); assay: Adrenergic beta2 receptor (ADRB2) small molecule agonists, cell-based qHTS assay (AID 1963593);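 note: CHO cells stably overexpressing human ADRB2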
In short: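 CHO cells stably over-expressing ADRB2 were plated overnight at 37C, then dosed with compounds plus a stimulation mix containing 100uM IBMX and 25uM Ro-20-1724 for 0.5hr at room temperature. cAMP was measured by HTRF competition, 1hr.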

[17] = molecular target: D(2) dopamine receptor (Homo sapiens) (UniProt P14416); assay: Dopamine D2 receptor (DRD2) small molecule agonists, cell-based qHTS assay (AID 1963594); note: nearly all actives have a fitted effect of over 35% in size
In short: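 cAMP accumulation in DRD2-HEK293 cells measured by HTRF after 1 h detection; compounds added 10 min before NKH477 (200nM […]) forskolin-analogue stimulation, 30 min at room temperature, with Ro20-1724 present at 0.1 mM final.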

[18] = molecular target: D(2) dopamine receptor (Homo sapiens) (UniProt P14416); assay: Dopamine D2 receptor (DRD2) small molecule antagonists, cell-based qHTS assay (AID 1963595; active = well fitted inhibition curve with a large enough effect in the signal ratio in the repeat runs, with a control signal flat; the % refers to the signal ratio)
In short: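 DRD2-HEK293; 0.1 mM Ro20-1724; cpd 10 min RT; NKH477 200 nM + quinpirole 12 nM, 30 min RT; HTRF cAMP (cAMP-d2/anti-cAMP cryptate), 665/620 nm ratio after 1 h.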

[19] = p53 small molecule agonists, cell-based qHTS assay: qHTS cell viability counter screen (AID 1963581); note: nearly all actives have a fitted effect of over 45% in size
In short: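 qHTS counter screen: 16 h compound exposure at 37 C of p53RE-bla HCT-116 cells (4,000 per well, seeded 5 h prior), cell viability by ATP luminescence.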

[20] = cAMP Responsive Elements (CRE) small molecule antagonists, cell-based qHTS assay (AID 1963591; active = well fitted inhibition curve with a large enough effect in the signal ratio in the repeat runs, not every such curve was filed as active; the % refers to the signal ratio; note: potency is the fitted concentration of half-maximal effect)
In short: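 Reporter line CRE-bla HEK 293T in dialyzed-FBS DMEM; cells preincubated 18 h, treated 3 h with compound plus NKH477 (0.25 uM final); LiveBLAzer FRET, 2 h RT.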

Sequence of Muscarinic acetylcholine receptor M1 (Homo sapiens) (P11229 whole entry, looked up): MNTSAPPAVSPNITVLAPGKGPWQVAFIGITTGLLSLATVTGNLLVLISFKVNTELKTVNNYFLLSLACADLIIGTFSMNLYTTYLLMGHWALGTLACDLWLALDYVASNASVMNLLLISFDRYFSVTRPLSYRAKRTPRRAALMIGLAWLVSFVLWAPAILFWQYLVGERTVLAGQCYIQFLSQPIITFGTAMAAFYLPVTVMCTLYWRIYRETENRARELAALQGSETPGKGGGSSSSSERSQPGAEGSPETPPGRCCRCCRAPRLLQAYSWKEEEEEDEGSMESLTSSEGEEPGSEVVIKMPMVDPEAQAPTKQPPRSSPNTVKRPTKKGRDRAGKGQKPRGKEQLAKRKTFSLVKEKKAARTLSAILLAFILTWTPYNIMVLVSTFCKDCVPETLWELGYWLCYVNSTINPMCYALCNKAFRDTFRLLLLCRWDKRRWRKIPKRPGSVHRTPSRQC
Sequence of Gonadotropin-releasing hormone receptor (Homo sapiens) (P30968 whole entry, looked up): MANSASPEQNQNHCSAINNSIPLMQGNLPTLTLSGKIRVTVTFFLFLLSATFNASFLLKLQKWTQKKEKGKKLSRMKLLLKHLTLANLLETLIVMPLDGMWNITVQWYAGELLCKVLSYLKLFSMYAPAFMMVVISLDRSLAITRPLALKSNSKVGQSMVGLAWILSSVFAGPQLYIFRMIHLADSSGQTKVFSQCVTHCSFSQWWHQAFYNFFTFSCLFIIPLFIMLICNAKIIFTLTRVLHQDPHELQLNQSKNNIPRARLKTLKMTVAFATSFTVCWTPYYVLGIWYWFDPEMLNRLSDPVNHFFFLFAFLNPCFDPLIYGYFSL
Sequence of Beta-2 adrenergic receptor (Homo sapiens) (P07550 whole entry, looked up): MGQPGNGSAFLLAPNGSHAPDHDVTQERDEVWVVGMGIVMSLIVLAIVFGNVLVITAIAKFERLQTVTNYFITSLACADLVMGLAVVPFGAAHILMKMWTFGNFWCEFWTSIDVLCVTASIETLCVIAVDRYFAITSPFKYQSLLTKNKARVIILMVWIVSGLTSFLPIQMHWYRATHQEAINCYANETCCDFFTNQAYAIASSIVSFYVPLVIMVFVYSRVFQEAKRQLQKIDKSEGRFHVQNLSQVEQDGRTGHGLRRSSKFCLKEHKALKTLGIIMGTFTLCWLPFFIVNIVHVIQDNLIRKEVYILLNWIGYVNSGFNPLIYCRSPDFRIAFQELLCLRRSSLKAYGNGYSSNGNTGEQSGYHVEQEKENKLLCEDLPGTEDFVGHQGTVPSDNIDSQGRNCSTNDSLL
Sequence of D(2) dopamine receptor (Homo sapiens) (P14416 whole entry, looked up): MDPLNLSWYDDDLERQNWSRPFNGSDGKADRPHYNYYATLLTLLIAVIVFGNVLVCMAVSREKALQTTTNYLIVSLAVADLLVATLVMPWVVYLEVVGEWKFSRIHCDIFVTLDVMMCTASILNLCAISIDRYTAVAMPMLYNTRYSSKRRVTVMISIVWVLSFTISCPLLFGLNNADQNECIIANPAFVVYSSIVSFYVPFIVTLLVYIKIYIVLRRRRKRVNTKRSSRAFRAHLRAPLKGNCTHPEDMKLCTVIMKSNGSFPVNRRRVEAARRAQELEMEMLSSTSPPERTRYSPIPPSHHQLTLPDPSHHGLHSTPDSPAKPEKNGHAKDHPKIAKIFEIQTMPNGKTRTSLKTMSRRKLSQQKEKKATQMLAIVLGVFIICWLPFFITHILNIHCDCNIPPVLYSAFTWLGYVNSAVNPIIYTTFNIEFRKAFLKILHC
Sequence of KiSS-1 receptor (Homo sapiens) (Q969F8 whole entry, looked up): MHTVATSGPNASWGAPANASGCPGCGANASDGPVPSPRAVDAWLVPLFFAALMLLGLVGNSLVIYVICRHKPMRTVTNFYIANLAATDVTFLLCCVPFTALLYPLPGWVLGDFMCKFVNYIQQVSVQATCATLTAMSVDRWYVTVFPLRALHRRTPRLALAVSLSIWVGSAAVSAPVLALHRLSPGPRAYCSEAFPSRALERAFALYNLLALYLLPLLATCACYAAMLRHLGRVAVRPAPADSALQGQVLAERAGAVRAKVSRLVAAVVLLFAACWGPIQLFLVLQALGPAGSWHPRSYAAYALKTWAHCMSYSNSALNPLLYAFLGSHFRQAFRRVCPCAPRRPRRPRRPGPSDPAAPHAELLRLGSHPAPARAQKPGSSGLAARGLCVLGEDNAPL
Sequence of 5-hydroxytryptamine receptor 2A (Homo sapiens) (P28223 whole entry, looked up): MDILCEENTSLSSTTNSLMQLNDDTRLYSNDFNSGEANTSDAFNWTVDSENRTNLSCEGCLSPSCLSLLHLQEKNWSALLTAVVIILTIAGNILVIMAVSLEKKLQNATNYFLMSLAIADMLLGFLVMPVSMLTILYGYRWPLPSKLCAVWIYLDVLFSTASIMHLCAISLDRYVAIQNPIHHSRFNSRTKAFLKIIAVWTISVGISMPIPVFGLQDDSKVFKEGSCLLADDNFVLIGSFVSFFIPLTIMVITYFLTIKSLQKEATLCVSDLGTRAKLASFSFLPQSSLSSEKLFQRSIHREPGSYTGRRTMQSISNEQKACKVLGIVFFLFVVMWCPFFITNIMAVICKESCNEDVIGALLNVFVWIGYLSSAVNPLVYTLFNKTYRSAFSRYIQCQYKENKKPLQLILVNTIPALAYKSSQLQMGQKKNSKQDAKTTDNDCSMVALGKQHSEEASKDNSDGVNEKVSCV

Oc1cccc(-c2c3nc(c(-c4cccc(O)c4)c4ccc([nH]4)c(-c4cccc(O)c4)c4nc(c(-c5cccc(O)c5)c5ccc2[nH]5)CC4)C=C3)c1
Potency [1]: inactive
Potency [2]: inactive
Potency [3]: inactive
Potency [4]: inactive
Potency [5]: inactive
Potency [6]: inactive
Potency [7]: inactive
Potency [8]: inactive
Potency [9]: inactive
Potency [10]: inactive
Potency [11]: inactive
Potency [12]: inactive

COc1ccc(C(=O)/C(Br)=C\C(=O)O)cc1
Potency [1]: 54.5 µM (active)
Potency [2]: inactive
Potency [3]: inactive
Potency [4]: inactive
Potency [5]: inactive
Potency [6]: inactive
Potency [7]: 45.8 µM (active)
Potency [13]: 32.4 µM (active)
Potency [14]: inactive
Potency [9]: inactive
Potency [10]: inactive
Potency [11]: inactive
Potency [15]: inactive
Potency [16]: inactive
Potency [17]: inactive
Potency [18]: inactive

CC1C2CC(CC2C2CCCC(O)C2)C1(C)C (stereo not drawn)
Potency [1]: inactive
Potency [2]: inactive
Potency [3]: inactive
Potency [4]: inactive
Potency [5]: inactive
Potency [6]: inactive
Potency [7]: inactive
Potency [19]: inactive
Potency [13]: inactive
Potency [14]: inactive
Potency [9]: inactive
Potency [10]: inactive
Potency [16]: inactive
Potency [17]: inactive
Potency [18]: inactive

CC(COc1ccc(C(C)(C)C)cc1)OS(=O)OCCCl (stereo not drawn)
Potency [1]: inactive
Potency [2]: inactive
Potency [3]: inactive
Potency [4]: inactive
Potency [5]: inactive
Potency [6]: inactive
Potency [7]: inactive
Potency [8]: inactive
Potency [13]: inactive
Potency [14]: inactive
Potency [9]: inactive
Potency [10]: inactive
Potency [11]: inactive
Potency [12]: inactive
Potency [20]: 43.5 µM (active)
Potency [15]: inactive
Potency [17]: inactive
Potency [18]: inactive

CCc1ccc(C(c2ccc(CC)cc2)C(Cl)Cl)cc1
Potency [1]: inactive and 27.3 µM (active)
Potency [2]: inactive
Potency [3]: inactive
Potency [4]: inactive
Potency [5]: inactive
Potency [6]: inactive
Potency [7]: inactive
Potency [19]: inactive
Potency [13]: inactive
Potency [14]: inactive
Potency [10]: inactive
Potency [11]: inactive
Potency [12]: inactive
Potency [20]: inactive
Potency [15]: inactive
Potency [17]: inactive
Potency [18]: inactive

CCCCCCCCNC(C)C(O)c1ccc(SC(C)C)cc1 (stereo not drawn)
Potency [1]: inactive
Potency [2]: 16.9 µM (active)
Potency [3]: inactive
Potency [4]: inactive
Potency [5]: inactive
Potency [6]: inactive
Potency [7]: inactive
Potency [8]: 19.9 µM (active)
Potency [20]: 23.7 µM (active)
Potency [17]: inactive
Potency [18]: inactive

CC1=NN(c2cc(Cl)c(S(=O)(=O)O)cc2Cl)C(=O)C1N=Nc1ccc(S(=O)(=O)O)cc1 (stereo not drawn)
Potency [1]: inactive
Potency [2]: inactive
Potency [3]: inactive
Potency [4]: inactive
Potency [5]: inactive
Potency [6]: inactive
Potency [7]: inactive
Potency [19]: inactive
Potency [13]: inactive
Potency [14]: inactive
Potency [9]: inactive
Potency [10]: inactive
Potency [11]: inactive
Potency [12]: inactive
Potency [20]: inactive
Potency [15]: inactive
Potency [16]: inactive
Potency [17]: inactive
Potency [18]: inactive

Cc1ccc(O)c(O)c1
Potency [1]: 66.6 µM (active)
Potency [2]: inactive
Potency [3]: inactive
Potency [4]: inactive
Potency [5]: inactive
Potency [6]: inactive
Potency [7]: inactive
Potency [8]: inactive
Potency [9]: inactive
Potency [10]: inactive
Potency [12]: inactive
Potency [20]: inactive
Potency [15]: inactive
Potency [17]: inactive

NC(=O)c1ccccc1C(N)=O
Potency [1]: 68.9 µM (active)
Potency [2]: inactive
Potency [3]: inactive
Potency [4]: inactive
Potency [5]: inactive
Potency [6]: inactive
Potency [7]: inactive
Potency [8]: inactive
Potency [13]: 45.9 µM (active)
Potency [9]: inactive
Potency [10]: inactive
Potency [11]: inactive
Potency [12]: inactive
Potency [20]: inactive
Potency [15]: inactive
Potency [17]: inactive
Potency [18]: inactive

COC(=O)Nc1nc2ccc(C(=O)c3ccccc3)cc2[nH]1
Potency [1]: 3.76 µM (active)
Potency [2]: inactive
Potency [3]: inactive
Potency [4]: inactive
Potency [5]: inactive
Potency [6]: inactive
Potency [8]: inactive
Potency [20]: inactive
Potency [15]: inactive
Potency [17]: inactive
Potency [18]: inactive

Cc1onc(-c2c(Cl)cccc2Cl)c1C(=O)N[C@@H]1C(=O)N2[C@@H]1SC(C)(C)[C@@H]2C(=O)O
Potency [1]: inactive
Potency [2]: inactive
Potency [3]: inactive
Potency [4]: inactive
Potency [5]: inactive
Potency [6]: inactive
Potency [8]: inactive
Potency [19]: inactive
Potency [13]: inactive
Potency [14]: inactive
Potency [11]: inactive
Potency [20]: inactive
Potency [15]: inactive
Potency [16]: inactive
Potency [17]: inactive
Potency [18]: inactive

C[C@]12CC[C@@H]3c4ccc(O)cc4CC[C@H]3[C@@H]1CC[C@@H]2OC(=O)CCC1CCCC1
Potency [1]: inactive
Potency [2]: inactive
Potency [3]: inactive
Potency [4]: inactive
Potency [5]: inactive
Potency [7]: inactive
Potency [8]: inactive
Potency [13]: inactive
Potency [14]: inactive
Potency [9]: inactive
Potency [10]: inactive
Potency [11]: inactive
Potency [12]: inactive
Potency [20]: inactive
Potency [15]: inactive
Potency [17]: inactive
Potency [18]: inactive

Nc1ccc(N=Nc2ccc(N)cc2)cc1
Potency [1]: inactive
Potency [2]: inactive
Potency [3]: inactive
Potency [4]: inactive
Potency [5]: inactive
Potency [6]: inactive
Potency [8]: inactive
Potency [13]: inactive
Potency [14]: inactive
Potency [11]: inactive
Potency [12]: inactive
Potency [20]: inactive
Potency [15]: inactive
Potency [17]: inactive
Potency [18]: inactive

CC(=O)Oc1ccc(C2(c3ccc(OC(C)=O)cc3)Oc3ccccc3NC2=O)cc1
Potency [1]: inactive
Potency [2]: inactive
Potency [3]: inactive
Potency [4]: inactive
Potency [5]: inactive
Potency [6]: inactive
Potency [13]: 4.46 µM (active)
Potency [14]: inactive
Potency [9]: inactive
Potency [11]: inactive
Potency [12]: inactive
Potency [15]: inactive
Potency [17]: inactive

C=CC(C)(CCC=C(C)C)OC(=O)/C=C/c1ccccc1 (stereo not drawn)
Potency [1]: 68.6 µM (active)
Potency [2]: inactive
Potency [3]: inactive
Potency [4]: inactive
Potency [5]: inactive
Potency [6]: inactive
Potency [19]: inactive
Potency [13]: inactive
Potency [14]: inactive
Potency [9]: inactive
Potency [10]: inactive
Potency [11]: inactive
Potency [12]: inactive
Potency [20]: inactive
Potency [15]: inactive
Potency [17]: inactive
Potency [18]: inactive
